Measured values: PubChem BioAssay AID1159580 (chemical genetic matrix, 2015)
The campaign covered roughly 5,500 compounds. About 2,000 (36%) were called active. Not shown: some 18% with an inconclusive outcome. Cut-off read from the data, not from the text of the source: active = normalized growth mostly below about 0.91 (no sharp cut-off); inconclusive = no clear call, values can overlap the other calls; inactive = mostly above about 0.92. This is one part of the list.

Assay: chemical genetic growth profiling, strain panel (AID 1159580);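 note: tested at 20 µM; growth read once vehicle control cultures reached saturation at 30 °C; 1 = growth at the plate median or of vehicle wells; lower values mean less growth of the strain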
Conditions: S. cerevisiae deletion strains, growth OD

Measured: normalized growth

Oc1ccc([C@H]2Oc3cc(O)cc(O)c3C[C@H]2O)cc1
inactive: locus YAL021C, strain ccr4, stronger effect = lower value 0.995 | locus YAL026C, strain drs2, stronger effect = lower value 0.991 | locus YAL030W, strain snc1, stronger effect = lower value 0.988 | locus YBL061C, strain skt5, stronger effect = lower value 0.98 | locus YBR009C, strain hhf1, stronger effect = lower value 1.02 | locus YBR023C, strain chs3, stronger effect = lower value 0.99 | locus YBR171W, strain sec66, stronger effect = lower value 0.969 | locus YBR231C, strain swc5, stronger effect = lower value 0.94 | locus YBR279W, strain paf1, stronger effect = lower value 0.999 | locus YCL011C, strain gbp2, stronger effect = lower value 1.01 | locus YCL016C, strain dcc1, stronger effect = lower value 1.01 | locus YCL069W, strain vba3, stronger effect = lower value 0.981 | locus YCR088W, strain abp1, stronger effect = lower value 0.987 | locus YDL005C, strain med2, stronger effect = lower value 0.988 | locus YDL040C, strain nat1, stronger effect = lower value 0.983 | locus YDR001C, strain nth1, stronger effect = lower value 0.987 | locus YDR069C, strain doa4, stronger effect = lower value 0.952 | locus YDR137W, strain rgp1, stronger effect = lower value 0.996 | locus YDR159W, strain sac3, stronger effect = lower value 0.939 | locus YDR195W, strain ref2 0.933 | locus YDR297W, strain sur2, stronger effect = lower value 0.984 | locus YDR334W, strain swr1, stronger effect = lower value 0.976 | locus YDR335W, strain msn5, stronger effect = lower value 0.995 | locus YDR392W, strain spt3, stronger effect = lower value 0.929 | locus YEL003W, strain gim4, stronger effect = lower value 0.97 | locus YEL037C, strain rad23, stronger effect = lower value 0.982 | locus YEL061C, strain CIN8 (second series), stronger effect = lower value 0.979 | locus YER015W, strain faa2, stronger effect = lower value 0.998 | locus YER016W, strain bim1, stronger effect = lower value 0.991 | locus YER111C, strain swi4, stronger effect = lower value 0.967 | locus YER155C, strain BEM2 (second series), stronger effect = lower value 0.948 | locus YFR010W, strain ubp6, stronger effect = lower value 0.971 | locus YGL167C, strain pmr1, stronger effect = lower value 0.986 | locus YGL173C, strain kem1, stronger effect = lower value 0.977 | locus YGL227W, strain vid30, stronger effect = lower value 0.987 | locus YGL240W, strain doc1, stronger effect = lower value 0.969 | locus YGL253W, strain hxk2, stronger effect = lower value 0.956 | locus YHR013C, strain ard1, stronger effect = lower value 1.01 | locus YHR027C, strain rpn1, stronger effect = lower value 0.979 | locus YHR030C, strain SLT2, stronger effect = lower value 0.983 | locus YHR079C, strain IRE1, stronger effect = lower value 0.981 | locus YHR142W, strain chs7, stronger effect = lower value 0.993 | locus YJL092W, strain hpr5, stronger effect = lower value 0.983 | locus YJL095W, strain BCK1 (second series), stronger effect = lower value 0.977 | locus YJL095W, strain BCK1, stronger effect = lower value 0.97 | locus YJL115W, strain asf1, stronger effect = lower value 0.976 | locus YJL129C, strain trk1, stronger effect = lower value 0.978 | locus YJL154C, strain vps35, stronger effect = lower value 0.984 | locus YJL164C, strain tpk1, stronger effect = lower value 1 | locus YJL166W, strain qcr8, stronger effect = lower value 0.998 | locus YJR066W, strain TOR1, stronger effect = lower value 0.947 | locus YKL160W, strain elf1, stronger effect = lower value 1.02 | locus YKR026C, strain gcn3, stronger effect = lower value 0.968 | locus YKR091W, strain srl3, stronger effect = lower value 0.992 | locus YLL001W, strain dnm1, stronger effect = lower value 0.956 | locus YLL026W, stronger effect = lower value 0.993 | locus YLL041C, strain sdh2, stronger effect = lower value 0.983 | locus YLR027C, strain aat2, stronger effect = lower value 0.976 | locus YLR113W, strain HOG1, stronger effect = lower value 0.977 | locus YLR221C, strain rsa3, stronger effect = lower value 0.964 | locus YLR258W, strain gsy2, stronger effect = lower value 0.999 | locus YLR262C, strain YPT6 (second series), stronger effect = lower value 1 | locus YLR320W, strain mms22, stronger effect = lower value 0.982 | locus YLR342W, strain FKS1, stronger effect = lower value 0.99 | locus YLR357W, strain rsc2, stronger effect = lower value 0.949 | locus YLR370C, strain arc18, stronger effect = lower value 0.977 | locus YLR384C, strain iki3, stronger effect = lower value 0.991 | locus YML120C, strain ndi1, stronger effect = lower value 1 | locus YMR058W, strain fet3, stronger effect = lower value 0.985 | locus YMR125W, strain sto1, stronger effect = lower value 0.99 | locus YMR129W, stronger effect = lower value 0.989 | locus YMR205C, strain PFK2, stronger effect = lower value 1 | locus YMR231W, strain pep5, stronger effect = lower value 0.976 | locus YNL071W, strain lat1, stronger effect = lower value 1 | locus YNL183C, strain NPR1, stronger effect = lower value 0.956 | locus YNL209W, strain ssb2, stronger effect = lower value 1.01 | locus YNL248C, strain rpa49, stronger effect = lower value 0.956 | locus YNL322C, strain KRE1 (second series), stronger effect = lower value 0.995 | locus YNR049C, strain mso1, stronger effect = lower value 0.987 | locus YOR001W, strain rrp6, stronger effect = lower value 0.947 | locus YOR070C, strain gyp1, stronger effect = lower value 0.99 | locus YOR080W, strain dia2, stronger effect = lower value 0.974 | locus YOR083W, strain WHI5, stronger effect = lower value 1.01 | locus YOR106W, strain vam3, stronger effect = lower value 1.02 | locus YOR231W, strain MKK1, stronger effect = lower value 0.978 | locus YOR265W, strain rbl2, stronger effect = lower value 0.981 | locus YOR270C, strain vph1, stronger effect = lower value 0.958 | locus YOR290C, strain snf2, stronger effect = lower value 1.03 | locus YPL051W, strain arl3, stronger effect = lower value 0.954 | locus YPL078C, strain atp4, stronger effect = lower value 1.01 | locus YPL106C, strain sse1, stronger effect = lower value 0.982 | locus YPL240C, strain hsp82, stronger effect = lower value 0.989 | locus YPL256C, strain CLN2, stronger effect = lower value 0.967
